Test results: PubChem BioAssay (NCI)
The panel holds about 79,000 compounds, 15% with a hit somewhere; the sample as a whole holds those more often. Values without a mark were called inactive. Active and inactive are the calls of the source. No stated cut-off is given here; in the data, active means growth inhibition above about 70%; inactive means the rest.

Tests used:
[1] = NCI Yeast Anticancer Drug Screen. Data for the rad50 strain (AID 155);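 further: 0% = growth of vehicle-only cultures of the same strain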; details: S. cerevisiae rad50 strain growth inhibition, stronger effect = higher value
Outline: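 Relative growth inhibition (compound vs vehicle) was measured in yeast with a defined repair-gene alteration.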

[2] = NCI Yeast Anticancer Drug Screen. Data for the mec2-1 strain (AID 157); details: S. cerevisiae mec2-1 strain, stronger effect = higher value
Outline: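 Strain: mec2-1 (DNA repair/cell cycle alteration). Compound exposure, then growth measured; inhibition expressed relative to vehicle.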

[3] = NCI Yeast Anticancer Drug Screen. Data for the sgs1 mgt1 strain (AID 161);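 further: 0% = growth of cultures given vehicle only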; details: S. cerevisiae sgs1 mgt1 strain, stronger effect = higher value
Outline: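 Mutant yeast exposed to compound; growth scored against vehicle-only wells.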

[4] = NCI Yeast Anticancer Drug Screen. Data for the cln2 rad14 strain (AID 165);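 further: 0% = growth equal to vehicle treated cultures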; details: S. cerevisiae cln2 rad14 strain, stronger effect = higher value
Outline: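 Compounds are applied to the cln2 rad14 yeast strain, and growth is then compared with that of vehicle-treated cultures to give inhibition.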

[5] = NCI Yeast Anticancer Drug Screen. Data for the bub3 strain (AID 167); details: S. cerevisiae bub3 mutant strain, stronger effect = higher value
Outline: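 Screening used yeast with an engineered genetic alteration affecting cell cycle control. Compound-exposed cultures were compared with vehicle cultures, and reduced growth was taken as inhibition.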

[6] = NCI Yeast Anticancer Drug Screen. Data for the mlh1 rad18 strain (AID 175); details: S. cerevisiae mlh1 rad18 strain growth inhibition, stronger effect = higher value
Outline: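 Read-out is yeast growth inhibition, calculated against vehicle-only controls. The compound was applied to a strain engineered with DNA damage repair alterations.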

[7] = at 5.0 µM (retest, dose inferred, filed as 0.5)
[8] = at 50.0 µM (retest, dose inferred, filed as 5.0)

## CC(C)N(CCOc1ccc(/C=C/c2ccccc2)cc1)C(C)C
[1]; [7]
  growth inhibition: 4%
[1]; [8]
  growth inhibition: 1%
[1]; at 50.0 µM
  growth inhibition: 12.1%
[2]; [7]
  growth inhibition: 4%
[2]; [8]
  growth inhibition: 1%
[2]; at 50.0 µM
  growth inhibition: -1.45%
[3]; [7]
  growth inhibition: 8%
[3]; [8]
  growth inhibition: 2%
[3]; at 50.0 µM
  growth inhibition: 55.9%
[4]; [7]
  growth inhibition: 6%
[4]; [8]
  growth inhibition: 2%
[4]; at 50.0 µM
  growth inhibition: 8.5%
[5]; [7]
  growth inhibition: 4%
[5]; [8]
  growth inhibition: -3%
[5]; at 50.0 µM
  growth inhibition: 75.8% (active)
[6]; [7]
  growth inhibition: 6%
[6]; [8]
  growth inhibition: 4%
[6]; at 50.0 µM
  growth inhibition: 9.3%

## O=C(O)C1CCCCC1.[Ag]
[1]; [7]
  growth inhibition: 43%
[1]; [8]
  growth inhibition: 99% (active)
[1]; at 50.0 µM
  growth inhibition: 90.3% (active)
[2]; [7]
  growth inhibition: 42%
[2]; [8]
  growth inhibition: 99% (active)
[2]; at 50.0 µM
  growth inhibition: 92% (active)
[3]; [7]
  growth inhibition: 99% (active)
[3]; [8]
  growth inhibition: 99% (active)
[3]; at 50.0 µM
  growth inhibition: 93.2% (active)
[4]; [7]
  growth inhibition: 99% (active)
[4]; [8]
  growth inhibition: 99% (active)
[4]; at 50.0 µM
  growth inhibition: 91% (active)
[5]; [7]
  growth inhibition: 99% (active)
[5]; [8]
  growth inhibition: 100% (active)
[5]; at 50.0 µM
  growth inhibition: 90.6% (active)
[6]; [7]
  growth inhibition: 34%
[6]; [8]
  growth inhibition: 100% (active)
[6]; at 50.0 µM
  growth inhibition: 90.5% (active)

## C=C1C(=O)O[C@H]2C3C(=C(C)CC[C@@H]12)C(=O)[C@@H]1OC31C (stereo not given in full)
[1]; [7]
  growth inhibition: 22%
[1]; [8]
  growth inhibition: 49%
[1]; at 50.0 µM
  growth inhibition: 36.8%
[2]; [7]
  growth inhibition: 16%
[2]; [8]
  growth inhibition: 52%
[2]; at 50.0 µM
  growth inhibition: 37.2%
[3]; [7]
  growth inhibition: 35%
[3]; [8]
  growth inhibition: 74% (active)
[3]; at 50.0 µM
  growth inhibition: 46%
[4]; [7]
  growth inhibition: 19%
[4]; [8]
  growth inhibition: 51%
[4]; at 50.0 µM
  growth inhibition: 34%
[5]; [7]
  growth inhibition: 21%
[5]; [8]
  growth inhibition: 60%
[5]; at 50.0 µM
  growth inhibition: 23.9%
[6]; [7]
  growth inhibition: 19%
[6]; [8]
  growth inhibition: 62%
[6]; at 50.0 µM
  growth inhibition: 46.2%

## Cc1cc2nc3n(c2cc1C)C(c1c(F)cccc1F)SC3 (stereo not given)
[1]; [7]
  growth inhibition: 25%
[1]; [8]
  growth inhibition: 24%
[1]; at 50.0 µM
  growth inhibition: -6.85%
[2]; [7]
  growth inhibition: 16%
[2]; [8]
  growth inhibition: 12%
[2]; at 50.0 µM
  growth inhibition: -14.7%
[3]; [7]
  growth inhibition: 27%
[3]; [8]
  growth inhibition: 24%
[3]; at 50.0 µM
  growth inhibition: 9.1%
[4]; [7]
  growth inhibition: 12%
[4]; [8]
  growth inhibition: 23%
[4]; at 50.0 µM
  growth inhibition: -6.1%
[5]; [7]
  growth inhibition: 26%
[5]; [8]
  growth inhibition: 25%
[5]; at 50.0 µM
  growth inhibition: 30.5%
[6]; [7]
  growth inhibition: 26%
[6]; [8]
  growth inhibition: 22%
[6]; at 50.0 µM
  growth inhibition: -0.35%

## N#Cc1ncc(Cl)cc1[N+](=O)[O-]
[1]; [7]
  growth inhibition: 93% (active)
[1]; [8]
  growth inhibition: 98% (active)
[1]; at 50.0 µM
  growth inhibition: 99.5% (active)
[2]; [7]
  growth inhibition: 80% (active)
[2]; [8]
  growth inhibition: 99% (active)
[2]; at 50.0 µM
  growth inhibition: 99.7% (active)
[3]; [7]
  growth inhibition: 93% (active)
[3]; [8]
  growth inhibition: 99% (active)
[3]; at 50.0 µM
  growth inhibition: 99.5% (active)
[4]; [7]
  growth inhibition: 59%
[4]; [8]
  growth inhibition: 98% (active)
[4]; at 50.0 µM
  growth inhibition: 99.2% (active)
[5]; [7]
  growth inhibition: 70% (active)
[5]; [8]
  growth inhibition: 98% (active)
[5]; at 50.0 µM
  growth inhibition: 99.6% (active)
[6]; [7]
  growth inhibition: 75% (active)
[6]; [8]
  growth inhibition: 98% (active)
[6]; at 50.0 µM
  growth inhibition: 99.5% (active)

## CS(C)=O.[Cl-].[Cl-].[NH-]CC(O)CN(Cc1ccccc1)CC(O)CN.[Pt] (stereo not given)
[1]; [7]
  growth inhibition: -15%
[1]; [8]
  growth inhibition: 4%
[1]; at 50.0 µM
  growth inhibition: 31.9%
[2]; [7]
  growth inhibition: 18%
[2]; [8]
  growth inhibition: 20%
[2]; at 50.0 µM
  growth inhibition: 1%
[3]; [7]
  growth inhibition: 2%
[3]; [8]
  growth inhibition: 18%
[3]; at 50.0 µM
  growth inhibition: 17.7%
[4]; [7]
  growth inhibition: 39%
[4]; [8]
  growth inhibition: 14%
[4]; at 50.0 µM
  growth inhibition: -6.25%
[5]; [7]
  growth inhibition: -19%
[5]; [8]
  growth inhibition: -11%
[5]; at 50.0 µM
  growth inhibition: -5.7%
[6]; [7]
  growth inhibition: -13%
[6]; [8]
  growth inhibition: -4%
[6]; at 50.0 µM
  growth inhibition: 7.75%

## CCC1(CC)COC(C)(C(=O)O)OC1
[1]; [7]
  growth inhibition: -155%
[1]; [8]
  growth inhibition: -176%
[1]; at 50.0 µM
  growth inhibition: 56.9%
[2]; [7]
  growth inhibition: -50%
[2]; [8]
  growth inhibition: -62%
[2]; at 50.0 µM
  growth inhibition: 11.1%
[3]; [7]
  growth inhibition: -68%
[3]; [8]
  growth inhibition: -69%
[3]; at 50.0 µM
  growth inhibition: -2.95%
[4]; [7]
  growth inhibition: -51%
[4]; [8]
  growth inhibition: -77%
[4]; at 50.0 µM
  growth inhibition: -41.4%
[5]; [7]
  growth inhibition: -65%
[5]; [8]
  growth inhibition: -71%
[5]; at 50.0 µM
  growth inhibition: 6.2%
[6]; [7]
  growth inhibition: -127%
[6]; [8]
  growth inhibition: -168%
[6]; at 50.0 µM
  growth inhibition: -6.2%

## COC(=O)c1c(COC(=O)NC(C)C)c2n(c1C)CS(=O)(=O)C2
[1]; [7]
  growth inhibition: -38%
[1]; [8]
  growth inhibition: -8%
[1]; at 50.0 µM
  growth inhibition: 97.3% (active)
[2]; [7]
  growth inhibition: 3%
[2]; [8]
  growth inhibition: 5%
[2]; at 50.0 µM
  growth inhibition: 98.5% (active)
[3]; [7]
  growth inhibition: -3%
[3]; [8]
  growth inhibition: 31%
[3]; at 50.0 µM
  growth inhibition: 98.4% (active)
[4]; [7]
  growth inhibition: -6%
[4]; [8]
  growth inhibition: -20%
[4]; at 50.0 µM
  growth inhibition: 98% (active)
[5]; [7]
  growth inhibition: -18%
[5]; [8]
  growth inhibition: 3%
[5]; at 50.0 µM
  growth inhibition: 97% (active)
[6]; [7]
  growth inhibition: -35%
[6]; [8]
  growth inhibition: -32%
[6]; at 50.0 µM
  growth inhibition: 97.7% (active)

## CC(C)C1=CC(=O)C2=C(CCC3C(C)(C(=O)O)CCC[C@]23C)C1=O (stereo not given in full)
[1]; [7]
  growth inhibition: 7%
[1]; [8]
  growth inhibition: 99% (active)
[1]; at 50.0 µM
  growth inhibition: 92.2% (active)
[2]; [7]
  growth inhibition: 28%
[2]; [8]
  growth inhibition: 99% (active)
[2]; at 50.0 µM
  growth inhibition: 93% (active)
[3]; [7]
  growth inhibition: 20%
[3]; [8]
  growth inhibition: 99% (active)
[3]; at 50.0 µM
  growth inhibition: 93.2% (active)
[4]; [7]
  growth inhibition: 15%
[4]; [8]
  growth inhibition: 99% (active)
[4]; at 50.0 µM
  growth inhibition: 90.7% (active)
[5]; [7]
  growth inhibition: 54%
[5]; [8]
  growth inhibition: 98% (active)
[5]; at 50.0 µM
  growth inhibition: 92.3% (active)
[6]; [7]
  growth inhibition: 21%
[6]; [8]
  growth inhibition: 99% (active)
[6]; at 50.0 µM
  growth inhibition: 91.7% (active)

## CCOC(=O)/C(=C\c1cccc(C(F)(F)F)c1)P(=O)(OCC)OCC
[1]; [7]
  growth inhibition: 31%
[1]; [8]
  growth inhibition: 50%
[1]; at 50.0 µM
  growth inhibition: 75.7% (active)
[2]; [7]
  growth inhibition: -8%
[2]; [8]
  growth inhibition: 74% (active)
[2]; at 50.0 µM
  growth inhibition: 79% (active)
[3]; [7]
  growth inhibition: 3%
[3]; [8]
  growth inhibition: 55%
[3]; at 50.0 µM
  growth inhibition: 68.1%
[4]; [7]
  growth inhibition: 26%
[4]; [8]
  growth inhibition: 40%
[4]; at 50.0 µM
  growth inhibition: 42.1%
[5]; [7]
  growth inhibition: 27%
[5]; [8]
  growth inhibition: 85% (active)
[5]; at 50.0 µM
  growth inhibition: 71.8% (active)
[6]; [7]
  growth inhibition: 13%
[6]; [8]
  growth inhibition: 82% (active)
[6]; at 50.0 µM
  growth inhibition: 52.2%
